This test concerns HepG2. In words: GSK_TCMDC: Percent inhibition of human HepG2 cell line. Test compounds present at 10uM. Format: functional.
As for `CN(C)c1ccc(CN2CCC(CNC(=O)c3cc(-c4ccccc4Cl)cs3)C2)cc1.O=C(O)C(F)(F)F` (configuration not stated), the Inhibition was determined as 29%.

On to `CCn1c(-c2nonc2N)nc2c(-c3ccccc3)ncc(OCCCCNCCc3ncc[nH]3)c21.O=C(O)C(F)(F)F`, for which the Inhibition is on record as 34%.

In turn, `O=C(c1cc(C(=O)NC2CCCCC2)c(=O)n(C2CCCCC2)c1)c1cc(F)ccc1O` gave an Inhibition of 22%.

Regarding `COc1ccc2nccc([C@@H](O)CN3CCC(NC(=O)c4cc5c(F)cc(F)cc5[nH]4)CC3)c2c1.CS(=O)(=O)O`, the Inhibition is listed as 33%.

`CCCCOc1cc(OC)c2ccccc2c1CCNCCCCNCCc1c(OCCCC)cc(OC)c2ccccc12.CS(=O)(=O)O`: the Inhibition was 100%.

In turn, `Cl.O=C(NCCCCN1CCC(O)(c2ccc3c(c2)OCO3)CC1)c1ccc(NC(=O)c2ccc(Cl)cc2)cc1` came in with an Inhibition of 15%.

Molecule `Cc1cccc2nc(-c3cccc(-c4ccc(NC(=O)NCc5cccc(F)c5)cc4)c3)[nH]c12` returned an Inhibition of 40%.

Take `CCCNCc1ccc(-c2ccc(CN(Cc3cnc(C)cn3)C(=O)c3nn(-c4ccccc4)nc3C)cc2)nc1.O=C(O)C(F)(F)F`: the Inhibition was found to be 22%.

Regarding `CC(C)[C@H](NC(=O)c1ccc(O)c(-c2ccc(Cl)c(Cl)c2)c1)C(=O)NC1CCCCCC1`, the Inhibition was determined as 0%.

Molecule `COc1ccc(CCNC(=O)c2ccc(-n3cc(NC(=O)c4cccnc4)cn3)cc2)cc1OC` showed an Inhibition of 17%.

For `C/C=C/COc1ccc2ccccc2c1CNCCCCCCCCNCc1c(OC/C=C/C)ccc2ccccc12.CS(=O)(=O)O.O`, the Inhibition is 100%.

For `N#Cc1cccc(NC(=O)c2ccc(S(=O)(=O)NCC3CCCN3CC3CCCCC3)cc2)c1.O=C(O)C(F)(F)F` (configuration not stated), the Inhibition is 25%.

A word on the Inhibition: it is the drop in the measured response relative to a control, in per cent. The low end stands for a response near the control, the high end for a response far below the control.

The values above are taken from ChEMBL document CHEMBL1157539, “Thousands of chemical starting points for antimalarial lead identification” (Nature, 2010).
